This is a sample that favours compounds with a hit; in the whole collection about 3.9% have one here.
MazEF act: activators of E. coli MazEF toxin-antitoxin RNase, primary screen, biochemical, fluorescence, uHTS | hit rate 0.32% among 350,000 | FAM/BHQ RNA-DNA oligo cleavage fluorescence, 5 h | activation, % at 20 µM | AID 504720, 2011; in the data active = activation above about 50%
Target sequence (P0AE70 whole entry, looked up): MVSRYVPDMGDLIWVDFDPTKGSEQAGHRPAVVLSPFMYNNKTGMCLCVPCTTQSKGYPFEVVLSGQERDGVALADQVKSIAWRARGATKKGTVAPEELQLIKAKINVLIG
Anthrax LF inh2: Bacillus anthracis LF protease inhibitors, primary screen, biochemical, multiplex microsphere, MLPCN library | inhibition, % at 10 µM | multiplex microsphere protease cleavage assay | hit rate 0.12% among 360,000; note: plate controls were buffer without enzyme for full effect and enzyme alone for no effect
BoNT F protease: BoNT/F light chain protease inhibitors, primary screen, biochemical, flow cytometry, MLPCN library; Multiplex microsphere protease cleavage assay; inhibition, % at 10 µM; AID 588497, 2011; hit rate 0.22% among 360,000; in the data active = inhibition above about 35%, passing the limit was not always enough; inconclusive = no clear call, values can overlap the other calls; note: plate controls were buffer without enzyme for full effect and enzyme alone for no effect
BH1578 lux ind: inducers of Vibrio cholerae quorum light production without autoinducers, primary screen, BH1578 luxS cqsA deficient, single point; AID 588436, 2011; hit rate 0.16% among 350,000; activation, % at 18.7 µM; V. cholerae BH1578 lux reporter, luminescence, 6 h; in the data active = activation mostly above about 9.7%, no sharp cut-off; inconclusive = no clear call, values can overlap the other calls; inactive = mostly below about 3.7%
BoNT A protease: BoNT/A light chain protease inhibitors, primary screen, biochemical, flow cytometry, MLPCN library. multiplex microsphere protease substrate cleavage. AID 588499, 2011. hit rate 0.17% among 360,000. inhibition, % at 10 µM; note: plate controls were buffer without enzyme for full effect and enzyme alone for no effect
Bead autofluor: compound fluorescence in toxin protease inhibitor counterscreen. compound autofluorescence counterscreen, microsphere flow cytometry; active compounds read high. fluorescence intensity (no concentration beside the values). hit rate 3.1% among 360,000; in the data active = fluorescence intensity above about 16000; inconclusive = no clear call, values can overlap the other calls
* = called active by the depositor; i = inactive; u = inconclusive; x = not tested or not shown. Cut-off read from the data, not from the text of the source, unless noted: active = inhibition above about 30%; inconclusive = no clear call, values can overlap the other calls; inactive = below that.

SMILES	MazEF act	Anthrax LF inh2	BoNT F protease	BH1578 lux ind	BoNT A protease	Bead autofluor
O=C(c1cnc(-c2ccccc2)s1)c1ccc(Cl)cc1Cl	-2	-2	-3	-1	u	22951*
CC1(C(=O)NS(=O)(=O)c2ccc(C#N)cc2)CCN1C(=O)Cc1cc(F)ccc1F (centres undefined)	x	0	-2	1	-1	4050
CCc1nnc(NC(=O)C2CCCN(c3nc4ccccc4s3)C2)s1 (centres undefined)	-4	1	-1	i	0	19697*
CCCNC(=O)C1(C)CCN1C(=O)c1ccc(C(C)(C)C)cc1 (centres undefined)	x	-2	-2	0	0	4253
CCn1c(C)nc2cc(C(=O)N/N=C/c3cccc(O)c3O)ccc21	5	0	0	-1	-2	4509
Cn1nccc1C(=O)OCC(=O)Nc1nc(-c2ccccc2)cs1	-2	0	1	-2	u	22484*
COC(=O)c1sccc1NC(=O)c1ccc(Br)s1	-7	2	0	i	0	22720*
COc1ccc(C(=O)Nc2ccnn2C2CCN(C(C)CSC)CC2)cc1 (centres undefined)	16	-1	-2	i	-1	5643
CCOC(=O)CN(C(=O)CSc1nnc(-c2ccc(OC)c(OC)c2)o1)c1ccccc1	1	1	-2	i	u	20211*
CCOC(=O)c1cc(NC(=O)c2ccoc2C)cc(C(=O)OCC)c1	-2	-3	0	2	u	23038*
CCCCN(C(=O)CCC(=O)Nc1cc(C)on1)C(C(=O)NC1CCCC1)c1ccc(OCC)cc1 (centres undefined)	4	1	-1	0	0	6015
Cc1cc(/C=C(\C#N)C(=O)Nc2ccc(F)cc2)c(C)n1-c1ccc(N2CCOCC2)c([N+](=O)[O-])c1	4	-6	0	0	0	22759*
O=C(OCCN1C(=O)c2cccc3c(N4CCOCC4)ccc(c23)C1=O)c1ccc(Cl)cc1	-831	12	12	0	34*	3644
Cn1c(=O)c2c(ncn2CCN(CCO)Cc2ccccc2)n(C)c1=O	6	-14	8	i	4	20125*
CCC(C)COC(=O)C(C#N)c1nc2ccccc2nc1N1CCCCC1 (centres undefined)	-31	15	6	i	u	21493*
O=C1CC(=O)N(c2ccccc2F)C(=O)N1	-5	-7	8	i	3	2992
COc1cc(-c2nnc(SCC#CCO)o2)cc(OC)c1OC	-3	-2	-1	i	0	22486*
CCOC(=O)c1ccc(NC(=O)N2CCCCCC2)cc1	6	0	1	i	0	6096
COc1ccc(OC)c(N2C(=O)NC(=O)C3(Cc4cc(C)ccc4N(C)C3)C2=O)c1 (centres undefined)	-4	-2	2	i	0	16331*
CN(C(=O)/C(N=Nc1cccc(C(F)(F)F)c1)=C(\O)C(F)(F)F)c1ccccc1	1	-1	-1	4	-1	16687*
Nc1cc2c(cc1Cl)N(Cc1ccccc1)C(=O)CO2	-1	-2	-3	i	1	6720
COc1ccc(Cl)cc1NC(=O)Nn1cnnc1	2	-2	-2	-14	0	16503*
Cc1ccc(C)c(NC(=O)CSc2nnc(CCNC(=O)OC(C)(C)C)o2)c1	1	6	0	-2	1	15807
CC1=CC2=C(OC1N(C)C)c1cccc3cccc(c13)C2=O (centres undefined)	-186	23	10	3	15	21836*
Cc1ccc(C2(C)NC(=O)N(CC(=O)N(C)CC(=O)Nc3cccc4ccccc34)C2=O)cc1 (centres undefined)	4	-1	-4	3	5	u
Cc1ccc2[nH]c(=O)c(C(c3nnnn3C(C)(C)C)N(Cc3ccco3)CC3CCCO3)cc2c1 (centres undefined)	3	2	10	-4	1	5660
CN(Cc1ccccc1)CC(O)COc1ccc(CNCc2ccc(Cl)s2)cc1 (centres undefined)	4	-3	-10	0	0	2619
CCOc1ccc2nc(SCC(=O)NCc3ccco3)sc2c1	-11	0	4	-4	3	21294*
CC(CC(=O)NCc1ccccc1)C1CCCO1 (centres undefined)	5	-17	9	i	8	19114*
